Measurements as given in PubChem BioAssay (EPA / NIEHS).
Activity calls are given as the source filed them. The calls were made as follows: active = hit-call score of the fitted dose curve at least 0.9, where 1 is the maximum; inactive = score below 0.9.

These compounds were tested against Myc proto-oncogene protein (Homo sapiens) (UniProt P01106) (assay: ATG_Myc_CIS: Attagene CIS-FACTORIAL HepG2 Assay for human Myelocytomatosis (Myc) Proto-Oncogene Transcription Factor (AID 2282990)). Settings: HepG2, Attagene cis-reporter transcription factor activity; actives raise or lower the signal.
Method: ATG_CIS is a cell-based, multiplexed-readout assay that uses HepG2, a human liver cell line, with measurements taken at 24 hours after chemical dosing in a 24-well plate.ATG_Myc_CIS is one of 52 assay component(s) measured or calculated from the ATG_CIS assay. It is designed to make measurements of mRNA induction, a form of inducible reporter, as detected with fluorescence intensity signals by Reverse transcription polymerase chain reaction (RT-PCR) and Capillary electrophoresis technology.Data from the assay component ATG_Myc_CIS was analyzed into 1 assay endpoint. This assay endpoint, ATG_Myc_CIS, was analyzed with bidirectional fitting relative to DMSO as the negative control and baseline of activity. Using a type of inducible reporter, measures of mRNA for gain or loss-of-signal activity can be used to understand the reporter gene at the transcription factor-level as they relate to the gene MYC. Furthermore, this assay endpoint can be referred to as a primary readout, because this assay has produced multiple assay endpoints where this one serves a reporter gene function. To generalize the intended target to other relatable targets, this assay endpoint is annotated to the dna binding intended target family, where the subfamily is basic helix-loop-helix leucine zipper.
Human liver HepG2 cells are transiently transfected with multiple reporter transcription units (MRTUs) in 6-well plates using FuGene 6 reagent (Roche; 3 ml FuGene/1 mg DNA). The MRTU constructs are regulated by a cis-regulating element (promoter). […] A major difference between the CIS and TRANS system is that in CIS activities of endogenous TFs are measured, whereas the TRANS assay evaluates changes in activities of exogenous, chimeric NR-Gal4 proteins. […] At the end of 24 hour incubation, total RNA was isolated using TriZol reagent (Invitrogen). The isolated RNA is then reverse-transcribed using oligo(dT) primer and Mo-MLV reverse transcriptase (Invitrogen) with DNAse I (Ambion) treatment for 30 min. The one-tenth of the produced cDNA was amplified by PCR using Taq DNA polymerase (Invitrogen) and two reporter sequence-specific primers. The PCR products were fluorescently labeled by primer extension with 6-arboxyfluorescein (6-FAM) 5'-labeled reporter sequence-specific primer (2 min at 95 C, 20 s at 68 C and 10 min at 72 C) and these products were digested with 5U of HpaI (New England Biolabs) for 2h at 37 C. The fragments were purified using Qiaquick PCR columns (Qiagen), analyzed on an ABI 3130xL genetic analyzer (Applied Biosystems) with peak positions identified by using a set of X-rhodamine (ROX)-labeled MapMarker1000 molecular weight standards (BioVentures). The raw capillary electrophoresis data was processed using Attagraph software (Attagene).

Sequence of Myc proto-oncogene protein (Homo sapiens) (P01106 whole entry, looked up): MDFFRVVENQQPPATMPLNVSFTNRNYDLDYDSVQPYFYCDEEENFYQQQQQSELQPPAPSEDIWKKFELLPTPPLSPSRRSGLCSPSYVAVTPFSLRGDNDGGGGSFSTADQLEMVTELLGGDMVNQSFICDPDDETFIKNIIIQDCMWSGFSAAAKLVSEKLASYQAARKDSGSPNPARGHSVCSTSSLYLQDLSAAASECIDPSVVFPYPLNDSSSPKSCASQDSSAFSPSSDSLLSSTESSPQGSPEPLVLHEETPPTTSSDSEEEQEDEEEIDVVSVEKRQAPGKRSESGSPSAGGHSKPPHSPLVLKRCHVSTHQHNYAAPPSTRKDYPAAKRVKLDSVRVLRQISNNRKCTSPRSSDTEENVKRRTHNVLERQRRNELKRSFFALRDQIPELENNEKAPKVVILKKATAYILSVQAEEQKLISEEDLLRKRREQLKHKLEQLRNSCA

| SMILES | outcome | AC50 |
| --- | --- | --- |
| COc1ccc(N=Nc2cc(C)c(N=Nc3ccc(S(=O)(=O)O)cc3)cc2OC)cc1 | inactive |  |
| COCCOC(=O)c1ccccc1C(=O)OCCOC | inactive |  |
| Nc1ccc2cc(S(=O)(=O)O)cc(O)c2c1N=Nc1ccccc1C(F)(F)F | inactive |  |
| C=CCCCCCCCCCC | inactive |  |
| O=C(Nc1ccc([N+](=O)[O-])cc1)Nc1ccc([N+](=O)[O-])cc1 (tested in a mixture with another compound) | inactive |  |
| O=C1CCCC=CCCCCCCCCCC1 | inactive |  |
| C1CCCCC1 | inactive |  |
| CC(=O)O[C@H]1C[C@@H]2CC[C@@]1(C)C2(C)C | inactive |  |
| CC(C)CCCCCCCCCCCCCCC(=O)O | inactive |  |
| O=Cc1ccccc1S(=O)(=O)O | inactive |  |
| C[N+](C)(C)CCCCCC[N+](C)(C)C | inactive |  |
| NC(=S)NNC(N)=S | inactive |  |
| CN(C)CCOc1ccc(/C(=C(/CCCl)c2ccccc2)c2ccccc2)cc1 | inactive |  |
| CCC(=O)O[C@@H]1C[C@H]2CC[C@]1(C)C2(C)C | inactive |  |
| Cc1ccc(S(=O)(=O)Oc2ccc(N=Nc3ccc(-c4ccc(N=Nc5c(O)ccc6cc(S(=O)(=O)O)cc(S(=O)(=O)O)c56)c(C)c4)cc3C)cc2)cc1 | inactive |  |
| CCOC(=O)C1OC1c1ccccc1 (stereo not given) | inactive |  |
| O=C(O)CNc1ccccc1 | inactive |  |
| CCCCCC(C=O)=Cc1ccccc1 | inactive |  |
| O=P(O)(O)O | inactive |  |
| CCOC(=O)c1ccc(N)cc1 | inactive |  |

| SMILES | outcome | AC50 |
| --- | --- | --- |
| CCCCC1(COC(=O)CCC(=O)O)C(=O)N(c2ccccc2)N(c2ccccc2)C1=O | inactive |  |
| CC1(C)C2=CCCC(C)(C)[C@]23CC[C@H]1C3 | inactive |  |
| OC[C@H]1O[C@@H](Oc2ccc(O)cc2)[C@H](O)[C@@H](O)[C@@H]1O | inactive |  |
| CC1CCC(C(C)C)C(O)C1 (stereo not given) | inactive |  |
| O=[N+]([O-])c1ccc(O)cc1C(F)(F)F | inactive |  |
| C=CC(=C)CCCC(C)(C)OC(C)=O | inactive |  |
| Cc1cc(S(=O)(=O)O)ccc1N=Nc1c(O)ccc2ccccc12 | inactive |  |
| O=C(c1ccccc1)C(O)c1ccccc1 (stereo not given) | inactive |  |
| ON=C1CCCCC1 | inactive |  |
| O=C(CS)OCCOC(=O)CS | inactive |  |
| Cc1cc(CCC(=O)OCCOCCOCCOC(=O)CCc2cc(C)c(O)c(C(C)(C)C)c2)cc(C(C)(C)C)c1O | inactive |  |
| COC(=O)c1ccc(OC)cc1 | inactive |  |
| c1ccc2cc(Nc3ccc(Nc4ccc5ccccc5c4)cc3)ccc2c1 | inactive |  |
| CCC(C)c1cc([N+](=O)[O-])cc([N+](=O)[O-])c1OC(=O)OC(C)C (stereo not given) | inactive |  |
| COCCc1ccc(OCC(O)CNC(C)C)cc1 (stereo not given) | inactive |  |
| CCCCN(CCCC)C(=O)N(CCCC)CCCC |  | 48.7 µM (active) |
| CCCCOCC | inactive |  |
| CC1(C)O[C@@H]2[C@@H](CO[C@@]3(COS(N)(=O)=O)OC(C)(C)O[C@@H]23)O1 | inactive |  |
| Cc1ncc([N+](=O)[O-])n1CCO | inactive |  |
| C=C(CC(=O)O)C(=O)O | inactive |  |
